# From publication PMC11062922 (Nature Chemical Biology, 2023)
# Where two headings read alike, the source gives them in different places.
# Legend:
# Parameters in all cases: species or system human, MV4-11 + K-562 + COLO205 + SK-N-BE2 + OVCAR-8
# [1] = system: ACAD11; details: read-out: apparent Kd, n = 1
# [2] = system: EGFR; details: read-out: apparent Kd, compound concentrations: 100 nM and 1000 nM (sheet 'Samples'), n = 1
# [3] = system: FRK; details: read-out: apparent Kd, compound concentrations: 100 nM and 1000 nM (sheet 'Samples'), n = 1
# [4] = system: LYN; details: read-out: apparent Kd, compound concentrations: 100 nM and 1000 nM (sheet 'Samples'), n = 1
# [5] = system: SRC; details: read-out: apparent Kd, compound concentrations: 100 nM and 1000 nM (sheet 'Samples'), n = 1
# [6] = system: CSK; details: read-out: apparent Kd, n = 1
# [7] = system: DDR1; details: read-out: apparent Kd, n = 1
# [8] = system: CDKL5; details: read-out: apparent Kd, n = 1
# [9] = system: EPHA1; details: read-out: apparent Kd, n = 1
# [10] = system: PRKD2; details: read-out: apparent Kd, n = 1
# [11] = system: DDR2; details: read-out: apparent Kd, n = 1
# [12] = system: MAPK14; details: read-out: apparent Kd, n = 1
# [13] = system: TGFBR1; details: read-out: apparent Kd, n = 1
# [14] = system: SIK2; details: read-out: apparent Kd, compound concentrations: 100 nM and 1000 nM (sheet 'Samples'), n = 1
# [15] = system: FLT3; details: read-out: apparent Kd, n = 1
# [16] = system: ACVR1; details: read-out: apparent Kd; compound concentrations: 100 nM and 1000 nM (sheet 'Samples'), CATDS: 0.23402364017956601; n = 1
# [17] = compound concentrations:100 nM and 1000 nM (sheet 'Samples')
smiles,measurement,setting,value
COc1cc2ncn(-c3cc(OCc4cccs4)c(C(N)=O)s3)c2cc1OC [GSK312948A],potency estimated from few doses,[1]; [17],766 nM
COc1cc2nccc(Nc3ccc(Oc4ccccc4)cc3)c2cc1OC.Cl [GI261656A],potency estimated from few doses,[2]; CATDS: 3.8994788715485701E-2,2360 nM
same,potency estimated from few doses,[3]; CATDS: 5.3958789023196299E-2,470 nM
same,potency estimated from few doses,[4]; CATDS: 7.8976671860543801E-2,160 nM
same,potency estimated from few doses,[5]; CATDS: 5.79534996745752E-2,372 nM
CN1CCc2ccc(Nc3nccc(-c4c(-c5cccc(NC(=O)c6c(F)cccc6F)c5)nc5ccccn45)n3)cc2C1.Cl [GSK1010829B],potency estimated from few doses,"[6]; compound concentrations: 100 nM and 1000 nM (sheet 'Samples'), CATDS: 3.4286589805654001E-2",1380 nM
same,potency estimated from few doses,"[7]; compound concentrations: 100 nM and 1000 nM (sheet 'Samples'), CATDS: 3.8396909039531198E-2",1010 nM
same,potency estimated from few doses,[2]; CATDS: 3.29518195590447E-2,1570 nM
same,potency estimated from few doses,[3]; CATDS: 4.3093308654231798E-2,770 nM
same,potency estimated from few doses,[4]; CATDS: 6.0028262979631E-2,403 nM
same,potency estimated from few doses,[5]; CATDS: 5.29363400907749E-2,505 nM
CC(C)c1nc(-c2cccc(NS(=O)(=O)c3c(F)cccc3F)c2F)c(-c2ccnc(Nc3ccc(N4CCOCC4)nc3)n2)s1 [GSK2008607A],potency estimated from few doses,"[8]; compound concentrations: 100 nM and 1000 nM (sheet 'Samples'), CATDS: 1.9051705210026099E-2",1650 nM
same,potency estimated from few doses,"[6]; compound concentrations: 100 nM and 1000 nM (sheet 'Samples'), CATDS: 4.1008032947333198E-2",262 nM
same,potency estimated from few doses,"[9]; compound concentrations: 100 nM and 1000 nM (sheet 'Samples'), CATDS: 2.5663443213215401E-2",679 nM
same,potency estimated from few doses,[4]; CATDS: 2.5134529621639101E-2,715 nM
same,potency estimated from few doses,"[10]; compound concentrations: 100 nM and 1000 nM (sheet 'Samples'), CATDS: 3.65380455917537E-2",323 nM
Fc1ccc(-c2c(-c3ccncc3)[nH]c3nccnc23)cc1 [RO1155697-000],potency estimated from few doses,[1]; [17],1300 nM
same,potency estimated from few doses,[7]; [17],1010 nM
same,potency estimated from few doses,[11]; [17],886 nM
same,potency estimated from few doses,"[12]; compound concentrations: 100 nM and 1000 nM (sheet 'Samples'), CATDS: 5.8125054995699497E-2",449 nM
same,potency estimated from few doses,[10]; [17],962 nM
same,potency estimated from few doses,[13]; [17],1950 nM
N#Cc1cnc2cc(-c3cnc(CNCCN4CCOCC4)s3)ccc2c1Nc1ccc(Oc2ccccc2)cc1 [GW664114X],potency estimated from few doses,"[6]; compound concentrations: 100 nM and 1000 nM (sheet 'Samples'), CATDS: 6.7492290868603394E-2",448 nM
same,potency estimated from few doses,[2]; CATDS: 4.1929469071091803E-2,2090 nM
same,potency estimated from few doses,[4]; CATDS: 6.1309680787230501E-2,562 nM
same,potency estimated from few doses,[5]; CATDS: 8.2949353782893101E-2,293 nM
CC(=O)N1CCN(c2ccc(Nc3nccc(-c4sc(C(C)C)nc4-c4cccc(NS(=O)(=O)c5cccc(Cl)c5)c4)n3)cn2)CC1 [GSK1660437A],potency estimated from few doses,"[6]; compound concentrations: 100 nM and 1000 nM (sheet 'Samples'), CATDS: 5.27130468240418E-2",741 nM
same,potency estimated from few doses,"[10]; compound concentrations: 100 nM and 1000 nM (sheet 'Samples'), CATDS: 5.4931765235902902E-2",680 nM
CC(C)c1nc(-c2cccc(NS(=O)(=O)c3c(F)cccc3F)c2)c(-c2ccnc(Nc3ccc(N4CCOCC4)nc3)n2)s1.Cl [GSK1723980B],potency estimated from few doses,"[8]; compound concentrations: 100 nM and 1000 nM (sheet 'Samples'), CATDS: 1.7066760873740601E-2",848 nM
same,potency estimated from few doses,"[6]; compound concentrations: 100 nM and 1000 nM (sheet 'Samples'), CATDS: 4.9145326105273501E-2",81.6 nM
same,potency estimated from few doses,[2]; CATDS: 1.4688482058743299E-2,1660 nM
same,potency estimated from few doses,"[9]; compound concentrations: 100 nM and 1000 nM (sheet 'Samples'), CATDS: 2.59841988169222E-2",261 nM
same,potency estimated from few doses,[3]; CATDS: 1.9563018152501301E-2,538 nM
same,potency estimated from few doses,[4]; CATDS: 2.8217143003072001E-2,219 nM
same,potency estimated from few doses,"[10]; compound concentrations: 100 nM and 1000 nM (sheet 'Samples'), CATDS: 3.4388885610582398E-2",149 nM
same,potency estimated from few doses,[14]; CATDS: 1.4802843404643599E-2,1590 nM
same,potency estimated from few doses,[5]; CATDS: 2.25730576079274E-2,364 nM
COc1cc2ncn(-c3cc(OCc4ccncc4)c(C(N)=O)s3)c2cc1OC [GSK336313A],potency estimated from few doses,[1]; [17],1400 nM
CNC(=O)c1ccccc1Nc1nc(Nc2cccc(CS(C)(=O)=O)c2)ncc1C.O=CO [GSK1520489A],potency estimated from few doses,"[7]; compound concentrations: 100 nM and 1000 nM (sheet 'Samples'), CATDS: 1.3625362720769099E-2",389 nM
same,potency estimated from few doses,"[11]; compound concentrations: 100 nM and 1000 nM (sheet 'Samples'), CATDS: 1.3086276372357399E-2",443 nM
same,potency estimated from few doses,[2]; CATDS: 1.37119506592154E-2,382 nM
same,potency estimated from few doses,"[9]; compound concentrations: 100 nM and 1000 nM (sheet 'Samples'), CATDS: 4.9501189051371401E-2",23.8 nM
same,potency estimated from few doses,"[15]; compound concentrations: 100 nM and 1000 nM (sheet 'Samples'), CATDS: 1.2283454590930699E-2",550 nM
same,potency estimated from few doses,[3]; CATDS: 1.0457896251618699E-2,1050 nM
same,potency estimated from few doses,[4]; CATDS: 1.17680848685595E-2,643 nM
same,potency estimated from few doses,[14]; CATDS: 1.1089332631068699E-2,813 nM
same,potency estimated from few doses,[5]; CATDS: 1.1920002971419799E-2,613 nM
same,potency estimated from few doses,"[13]; compound concentrations: 100 nM and 1000 nM (sheet 'Samples'), CATDS: 9.4696036955239198E-3",1790 nM
CC(C)c1nc(-c2ccc(F)c(NS(=O)(=O)c3c(F)cccc3F)c2)c(-c2ccnc(Nc3ccc(N4CCOCC4)nc3)n2)s1 [GSK1804250A],potency estimated from few doses,[8]; [17],984 nM
same,potency estimated from few doses,[6]; [17],442 nM
same,potency estimated from few doses,[9]; [17],548 nM
same,potency estimated from few doses,[10]; [17],232 nM
Nc1nc(N)c2nc(-c3ccccc3)[nH]c2n1 [SKF-12778],potency estimated from few doses,[1]; [17],1290 nM
same,potency estimated from few doses,[15]; [17],1070 nM
same,potency estimated from few doses,[12]; [17],973 nM
NS(=O)(=O)CCc1cccc(Nc2nccc(-c3c(-c4cccc(NC(=O)c5c(F)cccc5F)c4)nn4ccccc34)n2)c1 [GSK336735A],potency estimated from few doses,"[6]; compound concentrations: 100 nM and 1000 nM (sheet 'Samples'), CATDS: 5.7355343721703998E-2",1220 nM
same,potency estimated from few doses,"[7]; compound concentrations: 100 nM and 1000 nM (sheet 'Samples'), CATDS: 5.2826618660154298E-2",1570 nM
same,potency estimated from few doses,[2]; CATDS: 5.3399275908321601E-2,1520 nM
same,potency estimated from few doses,[4]; CATDS: 7.1175193729883096E-2,720 nM
CS(=O)(=O)Cc1ccc(Nc2nccc(-c3c(-c4cccc(NC(=O)c5c(F)cccc5F)c4)nn4ccccc34)n2)cc1 [GSK323543A],potency estimated from few doses,"[7]; compound concentrations: 100 nM and 1000 nM (sheet 'Samples'), CATDS: 5.7176748718511097E-2",1930 nM
same,potency estimated from few doses,[2]; CATDS: 5.5544990287731598E-2,2130 nM
same,potency estimated from few doses,[4]; CATDS: 6.3006631754301101E-2,1440 nM
CC(=O)N1CCN(c2ccc(Nc3nccc(-c4sc(C(C)C)nc4-c4cccc(NS(=O)(=O)c5ccccc5)c4)n3)cn2)CC1 [GSK1645872A],potency estimated from few doses,"[8]; compound concentrations: 100 nM and 1000 nM (sheet 'Samples'), CATDS: 2.2966868813045101E-2",1680 nM
same,potency estimated from few doses,[2]; CATDS: 3.0506753540730399E-2,710 nM
same,potency estimated from few doses,"[10]; compound concentrations: 100 nM and 1000 nM (sheet 'Samples'), CATDS: 6.4833229163543699E-2",179 nM
CNc1nccc(-c2c(-c3ccc(F)cc3)ncn2C2CCN(C)CC2)n1 [SB-222903],potency estimated from few doses,[7]; [17],348 nM
same,potency estimated from few doses,[11]; [17],625 nM
same,potency estimated from few doses,"[12]; compound concentrations: 100 nM and 1000 nM (sheet 'Samples'), CATDS: 0.13479921836841699",29.9 nM
CS(=O)(=O)c1ccc(-c2cnc(N)c(C(=O)Nc3ccccc3)n2)cc1 [VE-821],potency estimated from few doses,"[1]; compound concentrations: 100 nM and 1000 nM (sheet 'Samples'), CATDS: 0.28747433490732499",334 nM
same,potency estimated from few doses,[16],475 nM
Cc1ccc(O)cc1Nc1ccnc2ccc(C(C)(C)C)cc12 [GW856805X],potency estimated from few doses,"[9]; compound concentrations: 100 nM and 1000 nM (sheet 'Samples'), CATDS: 0.48562635988047498",1.03 nM
same,potency estimated from few doses,[3]; CATDS: 5.5452484233419301E-2,44.2 nM
